# Assay outcomes as filed in PubChem BioAssay.
# Most compounds without a hit are left out; they make up all but 6% or so of the library.
# Tau fluor counter = counter-screen for tau fibril formation inhibitors; tau K18 P301L Alexa594 fluorescence, heparin fibrillization; Potency, µM (top dose mostly 57.7 µM); actives 0.93% (n = 280,000); further: nearly all actives have a fitted effect of over 55% in size
#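 Human tau K18 P301L (15 uM unlabeled, 0.24 uM Alexa 594-labeled) in 100 mM sodium acetate pH 7 with 20 uM heparin, 6 hr at 37 C. ThT 30 uM added, 1 hr ambient; Alexa 594 FP and total fluorescence read at 555/632 nm.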
# Sfp inh = Sfp phosphopantetheinyl transferase inhibition. Potency, µM, actives largely listed as inhibitors. AID 1490. Biochemical Sfp PPTase activity, qHTS. Q9F4F7. actives 3.5% (n = 310,000);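 further: the enzyme is Sfp with the accession as filed and its product quenches rhodamine fluorescence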
#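 Buffer: 50 mM Hepes-Na pH 7.6, 10 mM MgCl2, 0.01% Nonidet P-40, 0.01% BSA. Enzyme 15 nM, pre-exposed to compound 15 min; substrates then added and fluorescence change tracked over 30 min.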
# PLK1 PBD inh = blocks phosphopeptide binding to human PLK1 polo-box domain | AID 720504 | actives 2.8% (n = 360,000) | Plk1 PBD binding of FITC phosphopeptide, fluorescence polarization | Potency, µM, hits mostly inhibitors; further: series mostly up to about 57 µM; nearly all actives have a fitted effect of over 65% in size
# VDR inh = blocks the human vitamin D receptor; VDR-SRC2-3 peptide fluorescence polarization, 2 h; Potency, µM, usual class: inhibitors; AID 504847; actives 0.93% (n = 400,000)
# Target sequence (P11473 whole entry, looked up): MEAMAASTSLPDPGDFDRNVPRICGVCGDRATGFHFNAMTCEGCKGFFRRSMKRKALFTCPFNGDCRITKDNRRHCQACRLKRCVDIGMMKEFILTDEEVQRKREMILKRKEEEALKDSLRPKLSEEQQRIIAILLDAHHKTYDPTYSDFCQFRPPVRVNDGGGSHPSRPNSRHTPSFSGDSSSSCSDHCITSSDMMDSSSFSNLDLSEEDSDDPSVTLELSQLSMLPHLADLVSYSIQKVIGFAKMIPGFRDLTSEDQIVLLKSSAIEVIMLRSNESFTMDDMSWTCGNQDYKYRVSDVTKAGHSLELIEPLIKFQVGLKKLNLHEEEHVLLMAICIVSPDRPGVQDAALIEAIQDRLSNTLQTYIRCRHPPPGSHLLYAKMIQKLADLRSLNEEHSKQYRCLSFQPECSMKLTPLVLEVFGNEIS
#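 Reagent solutions, kept cold and dark, are dispensed first; compounds are then pinned in at 23 nl, plates briefly spun, and incubated 2 h at ambient temperature. Inhibition of VDR–SRC2-3 peptide binding is read by fluorescence polarization.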
# Tau FP inhib = inhibitors of human tau fibril formation. P10636. K18 P301L tau heparin fibrillization, Alexa594 FP, 6 h. Potency, µM (titrated, usually from 57.7 µM), most hits filed as inhibitors. actives 0.39% (n = 280,000); further: nearly all actives have a fitted effect of over 55% in size
#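 Steps: dispense K18 P301L tau (15 uM plus 0.24 uM Alexa 594 tracer, final) in pH 7 sodium acetate; add compound; add heparin (20 uM final); incubate 6 hr, 37 C; add ThT (30 uM final); after 1 hr ambient, read FP.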
# Tau fibril ThT = inhibitors of human tau fibril formation, thioflavin T binding; P10636; actives 2.1% (n = 270,000); Potency, µM (doses to about 57.4 µM), most hits filed as inhibitors; recombinant tau K18 P301L (four-repeat tau fragment), heparin-induced fibrillization, ThT fluorescence; further: nearly all actives have a fitted effect of over 55% in size
#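 Recombinant human tau K18 fragment […] carrying P301L, 15 uM unlabeled plus 0.24 uM Alexa 594-labeled, was fibrillized with 20 uM heparin in 100 mM sodium acetate pH 7 for 6 hr at 37 C; 30 uM ThT fluorescence read after 1 hr.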
# Numbers stand for hits; i = inactive; ? = inconclusive; nt = not tested or not shown; [ ] = dose if it differs, or a comment. The call rests on the fitted dose curve; in most records, active means well fitted curve in the direction sought with a large enough effect; inconclusive means small, poorly fitted or top-dose-only effect, or another doubt; inactive means no such curve, though single readings can be large; an effect the other way counts as inactive or inconclusive.
SMILES,Tau fluor counter,Sfp inh,PLK1 PBD inh,VDR inh,Tau FP inhib,Tau fibril ThT
CCCN(C(=O)c1c(C)oc2ncn(CC(C)C)c(=O)c12)c1ccccc1C,i,nt,nt,i,i,i
Cc1ccc2nc3sc(C(=O)NCCCN(C)c4ccccc4)cc3cc2c1,?,nt,nt,i,i,?
O=C1NC(=S)N/C1=C\c1ccccc1OCc1ccc(C(=O)O)cc1,i,i,i,i,i,i
COc1ccc(CNC(=O)CCNC(=O)N2CCn3c2nc2ccccc23)cc1,nt,i,23.8µM,i,nt,nt
Cc1cc(N2CCCC2)ccc1/C=C1\NC(=S)N(C)C1=O,?,i,i,?,i,?
CCCCOC(=O)Sc1nc2ccccc2o1,i,40µM,?,?,i,?
CCCCC(CCC(=O)O)(C(=O)OCC)c1csc(Nc2ccccc2)n1 (stereo not drawn),i,i,?,i,i,i
COC(=O)CCc1sc(Nc2ccccc2)nc1-c1ccc(OC)cc1,15.8µM[quencher],i,i,i,i,?
CC(=O)N/N=C(\C)c1cccc(C(F)(F)F)c1,i,i,i,i,i,i
Cc1ccc(S(=O)(=O)n2ccc3c2CCCC3=O)cc1,nt,i,27µM,?,nt,nt
COc1ccc(C(=O)NC2CC2)cc1OC1CCN(Cc2ccc(NC(C)=O)cc2)CC1,nt,i,i,i,nt,nt
COc1ccc(OC)c(C(=O)CSc2nc3cccnc3n2C)c1,i,79µM,i,i,i,i
Cn1ccnc1C(=O)c1ccc(NN)c([N+](=O)[O-])c1,?,i,i,i,i,22.4µM
COc1cccc(C(O)c2nc(/C=C/c3ccc(C(F)(F)F)cc3)cs2)c1 (stereo not drawn),nt,nt,i,nt,nt,nt
CC(=O)c1ccc(NC(=O)c2ccc3nc(-c4ccco4)c(-c4ccco4)nc3c2)cc1,?,13µM,24µM,?,i,13µM
CCOC(=O)c1c(C)oc2ncnc(Nc3ccc(OCC)cc3)c12,i,nt,nt,i,i,i
COC(=O)CC/C(O)=C1\C(=O)CC(C)(C)CC1=NCCc1nc2ccccc2[nH]1,i,i,21µM,i,i,i
Cc1ccc(C(=O)N2CCCC2)cc1S(=O)(=O)N1CCCCC1,nt,i,i,i,nt,nt
Cc1cccc(NC(=S)NCCc2ccccc2)n1,i,56.2µM,33.6µM,i,i,i
O=C(c1cccc(C(=O)N2CCN(c3ncccn3)CC2)c1)N1CCN(c2ncccn2)CC1,i,i,i,i,i,i
CN(Cc1cccs1)c1ncnc2sccc12,i,79µM,i,i,i,i
[O-]/C(=C(\C(=S)Nc1ccccc1F)[n+]1ccccc1)c1ccc(-c2ccccc2)cc1,i,17.8µM,i,i,i,?
COC(=O)COc1ccc(NC(=O)C(c2ccccc2)c2ccccc2)cc1,nt,i,i,i,nt,nt
O=C(NN1C(=O)c2ccccc2NC1c1ccc([N+](=O)[O-])o1)c1ccc([N+](=O)[O-])cc1 (stereo not drawn),?,i,i,i,?,3.16µM
CN1CCN(/N=C/c2ccc(-c3ccc([N+](=O)[O-])cc3Cl)o2)CC1,?,i,i,i,i,11µM
SMILES,Tau fluor counter,Sfp inh,PLK1 PBD inh,VDR inh,Tau FP inhib,Tau fibril ThT
C=C1CCN(C(CC(C)C)C(=O)NN2CCOCC2)S(=O)(=O)c2ccccc21 (stereo not drawn),nt,i,nt,i,nt,nt
Cc1ccc(C)c(S(=O)(=O)N2CCN(CC(=O)N3CCc4ccccc4C3)CC2)c1,i,56µM,i,i,i,i
FC(F)(F)c1ccc(Cl)c(N/N=C/c2ccc(N3CCOCC3)s2)c1,13µM[quencher],i,i,i,i,?
Cc1ccc(S(=O)(=O)Nc2ccc3cn[nH]c3c2)cc1,nt,nt,i,i,nt,nt
NC(=O)CC(NC(=O)c1ccccc1)c1ccc(NCc2ccc(F)c(F)c2)c([N+](=O)[O-])c1 (stereo not drawn),nt,i,i,i,nt,nt
CCCCn1nnnc1C(c1cc2ccccc2o1)N1CCN(CC(=O)NC(C)C)CC1 (stereo not drawn),nt,nt,i,nt,nt,nt
Cc1cc(Nc2cccc(F)c2)nc(-c2ccccc2O)n1,?,i,i,i,11µM,i
CCOc1ccc(C(=O)Nc2ccccc2C(=O)O)cc1,i,i,27µM,?,i,i
CCN(CC)CCCNC(=O)CNC(=S)N(CCCN1CCOCC1)Cc1cccs1,i,i,19µM,i,i,i
